The panel holds about 83,000 compounds, 20% with a hit somewhere; the sample as a whole holds those more often.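 Step 1: grow cells in 96-well plates. Step 2: add test compound at a single concentration. Step 3: incubate 48 h. Step 4: record percent growth.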 A number with no mark means an inactive call. The source made the active and inactive calls. Rule for the calls: active = growth percent below 10; inactive = the rest.
What was measured:
Assay in all cases: NCI-60 one-dose screen, 48 h (100 = growth as untreated, 0 = no growth, -100 = all killed)
NCI-H23 lung = conditions: 10 µM unless noted
NCI-H226 lung = conditions: 10 µM unless noted
NCI-H322M lung = conditions: 10 µM unless noted
HOP-62 NSCLC = conditions: 10 µM unless noted
NCI-H460 lung = conditions: 10 µM unless noted
HOP-92 NSCLC = conditions: 10 µM unless noted
NCI-H522 lung = conditions: 10 µM unless noted
A549/ATCC NSCLC = conditions: 10 µM unless noted
786-0 renal = conditions: 10 µM unless noted
COLO 205 colon = conditions: 10 µM unless noted
DU-145 prostate = conditions: 10 µM unless noted
K-562 leukemia = conditions: 10 µM unless noted
MALME-3M melanoma = conditions: 10 µM unless noted
MDA-MB-231 breast = conditions: 10 µM unless noted
SF-268 CNS = conditions: 10 µM unless noted
SF-295 CNS = conditions: 10 µM unless noted
SF-539 CNS = conditions: 10 µM unless noted
M14 melanoma = conditions: 10 µM unless noted
RXF 393 renal = conditions: 10 µM unless noted
UACC-257 melanoma = conditions: 10 µM

Structure (SMILES) | growth (NCI-H23 lung) | growth (NCI-H226 lung) | growth (NCI-H322M lung) | growth (HOP-62 NSCLC) [%] | growth (NCI-H460 lung) | growth (HOP-92 NSCLC) | growth (NCI-H522 lung) | growth (A549/ATCC NSCLC) [%] | growth (786-0 renal) | growth (COLO 205 colon) | growth (DU-145 prostate) | growth (K-562 leukemia) | growth (MALME-3M melanoma) [%] | growth (MDA-MB-231 breast) [%] | growth (SF-268 CNS) [%] | growth (SF-295 CNS) | growth (SF-539 CNS) | growth (M14 melanoma) [%] | growth (RXF 393 renal) | growth (UACC-257 melanoma) [%]
CC(C)(C)c1cn2cccc(C(=O)N3CCN(CC(=O)Nc4ccc(Cl)cc4C(=O)c4ccccc4Cl)CC3)c2n1 | 60.6% | 71.6% | 94.6% | 84.7 | 49.8% | -30% (active) | 54.9% | 27.6 | 55.3% | 54.2% | 73.3% | 33.5% | 86.4 | 73.5 | 85.8 | -5.34% (active) | 51.4% | 48.5 |  | 
COc1ccc(NC(=S)/N=c2\oc3c(OC)cccc3cc2-c2cc3ccccc3[nH]2)cc1 | 70.1% | 58.8% | 80.8% | 37.6 | 69.8% | -9.96% (active) | 86.3% | 85.2 | 65% | 101% | 62.6% | 81.4% | 63.5 | 42.2 | 73 | 84.6% | 26.4% | 93.5 |  | 
CCCCCCCCCN1C(=O)/C(=c2\sc3n(c2=O)C2C(NN=3)N(CC)C(=O)N2CC)c2ccccc21 (stereo unspecified) | 10.1% | 89.6% | 77% | 45.1 | 46.1% | 44.5% | 26.8% | 56 | 78.4% | 93.3% | 69.8% | 21.3% | 50.7 | 63.9 | 50.9 | 61% | 8.03% (active) | 90.8 |  | 
O=S(=O)(NCCNc1nccc(-c2c(-c3ccccc3)nc3sccn23)n1)c1ccc(O)cc1 | 50.3% | 46% | 58.2% | 58.9 | 21.4% | 61.3% | 65.4% | 32.2 | 64.1% | 28.5% | 46% | 35.9% |  | 50 | 46.5 | 47.3% | 59.2% |  | 45.9% | 82.4
O=C(CC(O)c1ccncc1)c1ccccc1 (stereo unspecified) | -18.6% (active) | 9.03% (active) | -8.53% (active) | 22.9 | 102% | 10.2% | -36.6% (active) | 15.5 | 9.96% (active) | -54.7% (active) | 3.98% (active) | 57.9% | 91.9 |  | 74.9 | 51.8% | 8.03% (active) | 90.8 | -69.4% (active) | 83.1
CCN1C(=O)N(CC)C2Nn3c(s/c(=C4\C(=O)N(C5CCCC5)c5ccccc54)c3=O)=NC21 (stereo unspecified) | 53.9% | 91.8% | 94.8% | 50 | 43.9% | 67.4% | 28% | 54.4 | 63.6% | 26.2% | 43.6% | 22% | 70.9 | 58.1 | 59.5 | 60.6% | 37% | 91.9 |  | 
Clc1nc(Cl)c2ncn(C/C=C/Cn3cnc4c(Cl)nc(Cl)nc43)c2n1 | 94.7% | 94.2% | 94.6% | 94.3 | 84.5% | -13.3% (active) | 27.7% | 71.6 | 93.2% | 63.3% | 44.2% | 17.4% | 111 | 96.4 | 62.3 | 60.4% | 46.8% | 101 |  | 
O=C(Nc1ccccc1)OCC1OCOC(COC(=O)Nc2ccccc2)C1OC(=O)Nc1ccccc1 (stereo unspecified) | 67.1% | 84% | 49.4% | 64.8 | 6.23% (active) | 94.9% | 38.2% | 47.9 | 49.3% | 91.6% | 43.7% | 57.9% | 72.2 |  | 39.8 | 90.5% | 72.4% | 16.2 | 37% | 102
COc1ccc(C(=O)N2CCN(C(=O)c3cc(OC)c(OC)c(OC)c3)CC2)cc1OCCCCOc1cc2c(cc1OC)C(=O)N1CCC[C@H]1C=N2 | 82.2% | 105% | 141% | 105 | 121% | 70.9% | 102% | 76.8 | 108% | 107% | 113% | 116% | 126 | 82.4 | 126 | 109% | 98.9% | 115 |  | 
CSc1ccccc1C#C/C=C\C#Cc1ccccc1N1CCCCC1=O | 103% | 91.2% | 110% | 88.2 | 93.3% | 63.8% | 99.7% | 48.6 | 106% | 108% | 107% | 143% | 89.2 | 90.8 | 101 | 111% | 93.4% | 104 |  | 
O=C1Nc2cc(Cl)ccc2Oc2cc(Oc3ccccc3)ccc21 | 54.8% | 72.3% | 76.2% | 64.1 | 25.1% | 115% | 45.1% | 62.2 | 74.3% | 45.2% | 71.5% | 25.5% | 87.1 | 63.9 | 63 | 49% | 64.7% | 41.1 |  | 
NC(=O)c1c(NC(=O)c2ccc(OCC3CCCO3)cc2)sc2c1CCCC2 (stereo unspecified) | 100% | 83.8% | 99.8% | 108 | 106% | 66.9% | 87.3% | 35.5 | 95.5% | 111% | 105% | 134% | 82.4 | 96.6 | 109 | 93.8% | 100% | 108 |  | 
O=c1oc2c([nH]c3ccc4ccccc4c32)c2ccccc12 | 93.6% | 104% | 101% | 103 | 112% | 90.2% | 102% | 134 | 102% | 108% | 106% | 124% | 115 | 112 | 115 | 99.6% | 102% | 109 |  | 
Nc1nc(-c2cc3ccccc3o2)cc(=O)c(=O)[nH]1 | 105% | 95.7% | 95.4% | 96.6 | 98.1% | -2.74% (active) | 91.9% | 110 | 107% | 106% | 108% | 103% | 94.3 | 98.3 | 96.5 | 109% | 89.3% | 106 |  | 
CCOC(=O)c1ccccc1NC(c1ccccc1)c1ccc2cccnc2c1O (stereo unspecified) | 30.3% | 7.15% (active) | 42.5% | 16.4 | 6.16% (active) | 16.5% | -1.69% (active) | 21.6 | 1.44% (active) | 16.3% | 36.9% | 30.2% | 54.4 |  | 28.6 | 25.4% | 11.8% | 15.7 | 25% | 22.1
CC(=O)OCC1OC(OCC2OC(OC(C)=O)C(OC(C)=O)C(OC(C)=O)C2OC(C)=O)C(OC(C)=O)C(OC(C)=O)C1OC(C)=O (stereo unspecified) | 103% | 83.1% | 101% | 97.5 | 104% | 91.7% | 104% | 94.4 | 103% | 107% | 110% | 106% | 108 |  | 105 | 99.3% | 108% | 107 | 71% | 95.8
NS(=O)(=O)c1ccc(NCC(=O)Nc2ccc(-c3nc4ccccc4s3)cc2)cc1 | 74.7% | 83.7% | 88% | 118 | 92.5% | 73.5% | -63.8% (active) | 92.6 | 12.1% |  | 47% | 8.38% (active) | 53.6 | 45 | 25.1 | 98.8% | 91.4% | 45.6 | 99.9% | 97.2
